# Key:
# Experiment in all cases: DAPPL (digital affinity profiling via proximity ligation, sequencing); 10 mM Tris-HCl pH 7.5, 50 mM NaCl, 1 mM DTT, 4% glycerol, room temperature, 30 min; GST-TFs on glutathione beads, 16-mer random dsDNA library, 0.1% formaldehyde crosslink after washing; high values mean tight binding
# [1] = molecular target: T1, FLI1 (Homo sapiens, UniProt Q01543 1-452); details: protein: recombinant; tags: N-terminal GST; dsDNA, one strand shown
# T1 sequence: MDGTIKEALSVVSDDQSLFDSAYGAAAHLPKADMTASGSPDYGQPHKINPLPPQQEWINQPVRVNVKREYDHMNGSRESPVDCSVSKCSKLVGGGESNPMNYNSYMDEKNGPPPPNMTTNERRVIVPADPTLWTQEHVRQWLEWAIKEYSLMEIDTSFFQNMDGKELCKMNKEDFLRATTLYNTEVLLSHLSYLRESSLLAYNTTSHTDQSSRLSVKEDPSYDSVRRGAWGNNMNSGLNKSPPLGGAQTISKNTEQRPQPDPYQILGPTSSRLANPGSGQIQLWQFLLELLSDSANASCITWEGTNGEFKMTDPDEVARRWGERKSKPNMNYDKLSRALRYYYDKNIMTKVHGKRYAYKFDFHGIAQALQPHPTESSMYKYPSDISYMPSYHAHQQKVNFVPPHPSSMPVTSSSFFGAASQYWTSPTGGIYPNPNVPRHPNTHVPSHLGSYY
# Summary of the method: (§1)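 A tag-only sample was pooled with DNA-barcoded human transcription factors that had been expressed in yeast as GST fusions and captured on glutathione beads. The pools were incubated for 30 min at room temperature with 200 nmole of a random double-stranded 16-mer DNA library in Tris/NaCl/DTT/glycerol buffer, then washed, crosslinked with 0.1% formaldehyde, proximity-ligated (BsaI/T4 ligase, 1 h, 37 °C), PCR-amplified and sequenced on an Illumina NextSeq500. Binding signal is each hexamer's read frequency for a factor divided by its frequency for the tag-only sample.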
# [2] = molecular target: T2, ELK1 (Homo sapiens, UniProt P19419 1-428); details: protein: recombinant; tags: N-terminal GST; dsDNA, one strand shown
# T2 sequence: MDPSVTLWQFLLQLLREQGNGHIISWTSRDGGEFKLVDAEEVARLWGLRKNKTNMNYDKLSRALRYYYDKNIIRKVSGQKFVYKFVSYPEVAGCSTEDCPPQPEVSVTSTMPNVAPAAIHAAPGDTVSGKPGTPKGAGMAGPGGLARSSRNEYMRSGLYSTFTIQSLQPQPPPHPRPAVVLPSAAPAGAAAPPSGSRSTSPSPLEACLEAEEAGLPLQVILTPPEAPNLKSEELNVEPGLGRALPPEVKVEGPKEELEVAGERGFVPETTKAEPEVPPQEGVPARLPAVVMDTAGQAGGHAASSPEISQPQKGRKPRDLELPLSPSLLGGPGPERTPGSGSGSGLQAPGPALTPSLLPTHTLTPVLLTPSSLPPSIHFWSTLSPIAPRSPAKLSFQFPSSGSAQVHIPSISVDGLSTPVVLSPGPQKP
# Summary of the method: as §1
# [3] = molecular target: T3, GABPA (Homo sapiens, UniProt Q06546 1-454); details: protein: recombinant; tags: N-terminal GST; dsDNA, one strand shown
# T3 sequence: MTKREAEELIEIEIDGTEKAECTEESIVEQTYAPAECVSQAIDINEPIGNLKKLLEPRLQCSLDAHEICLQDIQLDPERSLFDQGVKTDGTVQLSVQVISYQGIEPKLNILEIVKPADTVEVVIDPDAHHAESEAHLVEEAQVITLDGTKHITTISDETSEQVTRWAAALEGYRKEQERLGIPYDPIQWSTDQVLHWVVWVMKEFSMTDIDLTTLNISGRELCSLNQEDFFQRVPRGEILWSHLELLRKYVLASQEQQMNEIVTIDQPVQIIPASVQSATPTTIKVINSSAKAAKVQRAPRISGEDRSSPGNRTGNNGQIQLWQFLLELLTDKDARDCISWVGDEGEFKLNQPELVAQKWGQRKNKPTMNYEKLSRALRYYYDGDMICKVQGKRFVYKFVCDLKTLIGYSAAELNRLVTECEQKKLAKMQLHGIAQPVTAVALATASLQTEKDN
# Summary of the method: as §1
# [4] = molecular target: T4, ERG (Homo sapiens, UniProt P11308 1-479); details: protein: recombinant; tags: N-terminal GST; dsDNA, one strand shown
# T4 sequence: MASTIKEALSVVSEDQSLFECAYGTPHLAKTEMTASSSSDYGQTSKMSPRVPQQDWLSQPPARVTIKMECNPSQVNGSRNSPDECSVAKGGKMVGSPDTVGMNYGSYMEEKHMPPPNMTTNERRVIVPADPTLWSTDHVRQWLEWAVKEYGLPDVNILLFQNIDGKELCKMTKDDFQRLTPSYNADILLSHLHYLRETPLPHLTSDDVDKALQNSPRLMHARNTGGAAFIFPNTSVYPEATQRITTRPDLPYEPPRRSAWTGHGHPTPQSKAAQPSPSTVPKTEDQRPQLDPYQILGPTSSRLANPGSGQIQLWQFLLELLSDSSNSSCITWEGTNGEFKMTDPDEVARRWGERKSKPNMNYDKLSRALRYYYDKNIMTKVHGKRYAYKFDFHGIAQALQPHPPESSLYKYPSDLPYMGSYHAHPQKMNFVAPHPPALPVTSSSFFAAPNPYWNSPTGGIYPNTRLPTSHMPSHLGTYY
# Summary of the method: as §1
# [5] = molecular target: ELF1 (Homo sapiens, UniProt P32519 1-619); details: protein: recombinant; tags: N-terminal GST; dsDNA, one strand shown
# ELF1, sequence (P32519 whole entry): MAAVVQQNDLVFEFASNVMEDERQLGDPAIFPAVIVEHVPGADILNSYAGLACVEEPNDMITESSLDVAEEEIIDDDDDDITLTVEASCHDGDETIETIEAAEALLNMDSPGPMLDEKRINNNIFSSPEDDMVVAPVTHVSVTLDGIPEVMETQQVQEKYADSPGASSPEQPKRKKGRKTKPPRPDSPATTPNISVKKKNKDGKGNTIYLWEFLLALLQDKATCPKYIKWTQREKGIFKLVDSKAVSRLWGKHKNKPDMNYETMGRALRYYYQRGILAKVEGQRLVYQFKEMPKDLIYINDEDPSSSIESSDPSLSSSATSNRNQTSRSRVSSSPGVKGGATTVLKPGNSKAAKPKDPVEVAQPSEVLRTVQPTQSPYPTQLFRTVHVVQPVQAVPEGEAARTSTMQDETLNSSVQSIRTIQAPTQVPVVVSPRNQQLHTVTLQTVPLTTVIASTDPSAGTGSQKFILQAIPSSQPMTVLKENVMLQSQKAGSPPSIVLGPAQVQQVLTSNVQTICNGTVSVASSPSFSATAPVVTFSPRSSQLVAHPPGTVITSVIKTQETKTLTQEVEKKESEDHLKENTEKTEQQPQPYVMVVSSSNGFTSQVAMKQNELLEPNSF
# Summary of the method: as §1
# [6] = molecular target: SPI1 (Homo sapiens, UniProt P17947 1-270); details: protein: recombinant; tags: N-terminal GST; dsDNA, one strand shown
# Summary of the method: as §1
# [7] = molecular target: SPIB (Homo sapiens, UniProt Q01892 1-262); details: protein: recombinant; tags: N-terminal GST; dsDNA, one strand shown
# SPIB, sequence (Q01892 whole entry): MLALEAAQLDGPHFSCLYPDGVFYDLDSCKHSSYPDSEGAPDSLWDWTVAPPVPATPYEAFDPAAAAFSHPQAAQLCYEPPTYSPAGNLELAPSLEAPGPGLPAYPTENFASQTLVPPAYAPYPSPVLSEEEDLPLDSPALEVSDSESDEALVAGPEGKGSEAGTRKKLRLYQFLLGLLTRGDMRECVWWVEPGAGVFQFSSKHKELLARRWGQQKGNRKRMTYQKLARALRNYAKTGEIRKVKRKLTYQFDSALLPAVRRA
# Summary of the method: as §1
# [8] = molecular target: T5, FEV (Homo sapiens, UniProt Q99581 1-238); details: protein: recombinant; tags: N-terminal GST; dsDNA, one strand shown
# T5 sequence: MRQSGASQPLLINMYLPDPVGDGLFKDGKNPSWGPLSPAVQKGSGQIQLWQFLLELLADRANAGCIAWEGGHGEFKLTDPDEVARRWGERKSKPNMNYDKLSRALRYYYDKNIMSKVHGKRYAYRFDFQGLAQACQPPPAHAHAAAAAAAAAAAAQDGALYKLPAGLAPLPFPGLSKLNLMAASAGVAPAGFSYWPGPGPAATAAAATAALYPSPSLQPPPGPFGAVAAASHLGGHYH
# Summary of the method: as §1
# [9] = molecular target: ETV5 (Homo sapiens, UniProt P41161 1-510); details: protein: recombinant; tags: N-terminal GST; dsDNA, one strand shown
# ETV5, sequence (P41161 whole entry): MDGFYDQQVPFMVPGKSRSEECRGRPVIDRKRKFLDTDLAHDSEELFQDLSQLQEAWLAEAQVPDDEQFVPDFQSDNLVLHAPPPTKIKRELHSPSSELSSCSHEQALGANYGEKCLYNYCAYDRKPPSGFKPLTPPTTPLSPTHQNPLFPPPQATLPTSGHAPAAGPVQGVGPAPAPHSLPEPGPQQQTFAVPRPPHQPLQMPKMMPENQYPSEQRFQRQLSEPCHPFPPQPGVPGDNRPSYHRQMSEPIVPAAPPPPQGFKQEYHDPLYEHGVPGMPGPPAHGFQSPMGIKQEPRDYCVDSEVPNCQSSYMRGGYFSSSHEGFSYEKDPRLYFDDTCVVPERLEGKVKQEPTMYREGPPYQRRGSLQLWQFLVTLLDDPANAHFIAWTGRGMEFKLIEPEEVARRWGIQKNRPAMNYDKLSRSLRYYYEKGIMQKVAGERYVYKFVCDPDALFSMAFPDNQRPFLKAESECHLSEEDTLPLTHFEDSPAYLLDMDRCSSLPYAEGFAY
# Summary of the method: as §1
# [10] = molecular target: HSF1 (Homo sapiens, UniProt Q00613 1-529); details: protein: recombinant; tags: N-terminal GST; chain copies: 3; dsDNA, one strand shown
# HSF1, sequence (Q00613 whole entry): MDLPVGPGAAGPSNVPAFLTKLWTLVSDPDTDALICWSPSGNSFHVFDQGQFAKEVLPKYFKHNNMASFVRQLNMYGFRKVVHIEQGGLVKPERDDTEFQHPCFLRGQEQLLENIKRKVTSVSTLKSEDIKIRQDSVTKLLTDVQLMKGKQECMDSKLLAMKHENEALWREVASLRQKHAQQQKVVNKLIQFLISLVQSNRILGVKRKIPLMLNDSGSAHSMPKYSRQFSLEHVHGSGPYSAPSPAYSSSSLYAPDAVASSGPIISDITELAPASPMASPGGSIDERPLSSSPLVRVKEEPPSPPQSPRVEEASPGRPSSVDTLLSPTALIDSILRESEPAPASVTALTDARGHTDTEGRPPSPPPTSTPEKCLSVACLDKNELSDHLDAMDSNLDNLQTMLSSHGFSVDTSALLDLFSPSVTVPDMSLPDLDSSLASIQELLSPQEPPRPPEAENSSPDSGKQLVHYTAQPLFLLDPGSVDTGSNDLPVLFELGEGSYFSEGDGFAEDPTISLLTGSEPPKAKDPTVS
# Summary of the method: as §1
# [11] = molecular target: ELF4 (Homo sapiens, UniProt Q99607 1-663); details: protein: recombinant; tags: N-terminal GST; dsDNA, one strand shown
# ELF4, sequence (Q99607 whole entry): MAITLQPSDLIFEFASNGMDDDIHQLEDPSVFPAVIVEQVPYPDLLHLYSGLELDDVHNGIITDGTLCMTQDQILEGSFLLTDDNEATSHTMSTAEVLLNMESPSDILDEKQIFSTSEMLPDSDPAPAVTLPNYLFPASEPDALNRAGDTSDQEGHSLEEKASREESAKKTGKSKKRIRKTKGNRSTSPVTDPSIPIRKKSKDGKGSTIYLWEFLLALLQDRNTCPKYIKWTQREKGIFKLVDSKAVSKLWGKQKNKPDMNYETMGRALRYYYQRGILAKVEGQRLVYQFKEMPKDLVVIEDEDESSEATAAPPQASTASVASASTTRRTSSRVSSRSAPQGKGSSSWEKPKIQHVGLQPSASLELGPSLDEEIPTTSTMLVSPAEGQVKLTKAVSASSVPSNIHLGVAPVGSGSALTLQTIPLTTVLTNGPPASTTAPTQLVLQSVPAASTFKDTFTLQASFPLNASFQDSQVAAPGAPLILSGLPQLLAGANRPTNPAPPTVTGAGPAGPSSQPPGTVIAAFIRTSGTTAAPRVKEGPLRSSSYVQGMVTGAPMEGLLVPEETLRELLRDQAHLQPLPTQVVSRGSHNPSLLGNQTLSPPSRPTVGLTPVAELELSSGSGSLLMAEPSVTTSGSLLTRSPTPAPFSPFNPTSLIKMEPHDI
# Summary of the method: as §1
# [12] = molecular target: T6, ELF3 (Homo sapiens, UniProt P78545 1-371); details: protein: recombinant; tags: N-terminal GST; dsDNA, one strand shown
# T6 sequence: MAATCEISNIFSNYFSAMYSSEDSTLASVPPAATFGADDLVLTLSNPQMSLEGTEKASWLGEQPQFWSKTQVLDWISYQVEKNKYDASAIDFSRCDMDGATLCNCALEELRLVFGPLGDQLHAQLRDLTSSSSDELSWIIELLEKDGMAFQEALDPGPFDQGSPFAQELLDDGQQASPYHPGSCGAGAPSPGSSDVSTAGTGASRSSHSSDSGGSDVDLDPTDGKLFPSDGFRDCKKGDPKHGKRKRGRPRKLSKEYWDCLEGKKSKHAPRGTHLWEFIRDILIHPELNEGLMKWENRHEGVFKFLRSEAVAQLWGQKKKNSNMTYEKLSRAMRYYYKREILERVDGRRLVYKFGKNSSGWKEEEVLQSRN
# Summary of the method: as §1
# [13] = molecular target: ETV1 (Homo sapiens, UniProt P50549 1-477); details: protein: recombinant; tags: N-terminal GST; dsDNA, one strand shown
# ETV1, sequence (P50549 whole entry): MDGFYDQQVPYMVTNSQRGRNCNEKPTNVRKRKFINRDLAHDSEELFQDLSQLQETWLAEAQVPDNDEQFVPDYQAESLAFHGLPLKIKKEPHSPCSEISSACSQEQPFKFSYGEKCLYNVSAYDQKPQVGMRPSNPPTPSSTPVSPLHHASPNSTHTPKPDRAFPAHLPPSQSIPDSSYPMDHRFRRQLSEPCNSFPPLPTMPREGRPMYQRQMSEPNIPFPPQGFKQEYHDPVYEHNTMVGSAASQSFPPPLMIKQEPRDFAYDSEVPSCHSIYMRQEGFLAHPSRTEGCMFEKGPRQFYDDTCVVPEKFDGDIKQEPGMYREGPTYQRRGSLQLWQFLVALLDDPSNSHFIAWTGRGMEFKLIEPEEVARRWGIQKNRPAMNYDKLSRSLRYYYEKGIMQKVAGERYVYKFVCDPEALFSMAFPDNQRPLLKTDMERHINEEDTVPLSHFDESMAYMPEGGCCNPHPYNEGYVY
# Summary of the method: as §1
# [14] = molecular target: T7, EHF (Homo sapiens, UniProt Q9NZC4 1-300); details: protein: recombinant; tags: N-terminal GST; dsDNA, one strand shown
# T7 sequence: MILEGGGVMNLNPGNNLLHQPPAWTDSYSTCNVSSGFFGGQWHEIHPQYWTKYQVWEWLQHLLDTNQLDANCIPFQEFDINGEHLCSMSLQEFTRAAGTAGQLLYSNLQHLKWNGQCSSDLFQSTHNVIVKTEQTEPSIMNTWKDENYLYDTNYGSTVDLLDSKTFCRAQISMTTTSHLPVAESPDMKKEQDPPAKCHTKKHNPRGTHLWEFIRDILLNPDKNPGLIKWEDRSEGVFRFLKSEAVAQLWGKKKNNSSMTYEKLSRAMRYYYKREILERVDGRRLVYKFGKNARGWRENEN
# Summary of the method: as §1
# [15] = molecular target: T8, ELK3 (Homo sapiens, UniProt P41970 1-407); details: protein: recombinant; tags: N-terminal GST; dsDNA, one strand shown
# T8 sequence: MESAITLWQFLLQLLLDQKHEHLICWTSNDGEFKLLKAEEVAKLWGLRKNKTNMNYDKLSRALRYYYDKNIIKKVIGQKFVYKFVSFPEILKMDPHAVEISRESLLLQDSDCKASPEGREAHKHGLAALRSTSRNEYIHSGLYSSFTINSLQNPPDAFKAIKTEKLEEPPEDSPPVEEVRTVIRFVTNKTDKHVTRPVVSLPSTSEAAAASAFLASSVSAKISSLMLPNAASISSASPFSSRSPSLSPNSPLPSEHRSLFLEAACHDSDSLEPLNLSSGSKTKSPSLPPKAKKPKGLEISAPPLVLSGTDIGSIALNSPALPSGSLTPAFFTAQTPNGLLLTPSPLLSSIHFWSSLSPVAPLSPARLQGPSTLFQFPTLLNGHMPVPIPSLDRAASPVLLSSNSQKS
# Summary of the method: as §1
# [16] = molecular target: T9, ELK4 (Homo sapiens, UniProt P28324-2 1-405); details: protein: recombinant; tags: N-terminal GST; dsDNA, one strand shown
# T9 sequence: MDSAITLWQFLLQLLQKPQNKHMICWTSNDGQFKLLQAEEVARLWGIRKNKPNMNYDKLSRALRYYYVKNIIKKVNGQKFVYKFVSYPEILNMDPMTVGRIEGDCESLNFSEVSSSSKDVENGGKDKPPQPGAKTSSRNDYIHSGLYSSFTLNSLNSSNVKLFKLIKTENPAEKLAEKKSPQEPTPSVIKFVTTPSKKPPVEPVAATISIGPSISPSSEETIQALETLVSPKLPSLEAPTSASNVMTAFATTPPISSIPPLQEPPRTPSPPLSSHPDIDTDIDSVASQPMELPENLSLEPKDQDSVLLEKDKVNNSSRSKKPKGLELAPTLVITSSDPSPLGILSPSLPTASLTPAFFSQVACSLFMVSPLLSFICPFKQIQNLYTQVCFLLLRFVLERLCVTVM
# Summary of the method: as §1
# [17] = molecular target: CRX (Homo sapiens, UniProt O43186 1-299); details: protein: recombinant; tags: N-terminal GST; dsDNA, one strand shown
# CRX, sequence (O43186 whole entry): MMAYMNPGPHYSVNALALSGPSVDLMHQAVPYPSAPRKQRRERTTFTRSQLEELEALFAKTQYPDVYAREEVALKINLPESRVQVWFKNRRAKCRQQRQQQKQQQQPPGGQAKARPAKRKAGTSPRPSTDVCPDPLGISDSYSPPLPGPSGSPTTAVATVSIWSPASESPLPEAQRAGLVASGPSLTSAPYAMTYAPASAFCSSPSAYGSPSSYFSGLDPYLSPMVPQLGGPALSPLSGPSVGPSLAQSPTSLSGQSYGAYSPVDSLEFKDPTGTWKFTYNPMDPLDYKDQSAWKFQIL
# Summary of the method: as §1
Sequence,binding signal [1],binding signal [2],binding signal [3],binding signal [4],binding signal [5],binding signal [6],binding signal [7],binding signal [8],binding signal [9],binding signal [10],binding signal [11],binding signal [12],binding signal [13],binding signal [14],binding signal [15],binding signal [16],binding signal [17]
AATGGA,"1.01 fold enrichment (6-mer frequency, TF over GST control)","1.01 fold enrichment (6-mer frequency, TF over GST control)","1.01 fold enrichment (6-mer frequency, TF over GST control)","1.06 fold enrichment (6-mer frequency, TF over GST control)","1.03 fold enrichment (6-mer frequency, TF over GST control)","1.06 fold enrichment (6-mer frequency, TF over GST control)","1.06 fold enrichment (6-mer frequency, TF over GST control)","1.09 fold enrichment (6-mer frequency, TF over GST control)","1.05 fold enrichment (6-mer frequency, TF over GST control)","1.12 fold enrichment (6-mer frequency, TF over GST control)","1.08 fold enrichment (6-mer frequency, TF over GST control)","1.05 fold enrichment (6-mer frequency, TF over GST control)","1.07 fold enrichment (6-mer frequency, TF over GST control)",,,,
CGGCTA,"1.16 fold enrichment (6-mer frequency, TF over GST control)","1.14 fold enrichment (6-mer frequency, TF over GST control)","1.1 fold enrichment (6-mer frequency, TF over GST control)","1.1 fold enrichment (6-mer frequency, TF over GST control)","1.15 fold enrichment (6-mer frequency, TF over GST control)","1.16 fold enrichment (6-mer frequency, TF over GST control)","1.21 fold enrichment (6-mer frequency, TF over GST control)","1.23 fold enrichment (6-mer frequency, TF over GST control)","1.19 fold enrichment (6-mer frequency, TF over GST control)","1.07 fold enrichment (6-mer frequency, TF over GST control)","1.07 fold enrichment (6-mer frequency, TF over GST control)","1.05 fold enrichment (6-mer frequency, TF over GST control)","1.2 fold enrichment (6-mer frequency, TF over GST control)","1.13 fold enrichment (6-mer frequency, TF over GST control)","1.02 fold enrichment (6-mer frequency, TF over GST control)","1.11 fold enrichment (6-mer frequency, TF over GST control)","1.18 fold enrichment (6-mer frequency, TF over GST control)"
